# Hits are enriched below; roughly 8.6% of the tested compounds scored in any of these assays.
# MARV entry inh: qHTS for Inhibitors of binding or entry into cells for Marburg Virus; Marburg virus pseudotype entry/binding inhibition, cell-based; 18,000 compounds, 6.5% hits; Potency, µM (titrated, usually from 49.2 µM), for the others: at the highest dose activity change, negative = inhibition, usual class: inhibitors
# Lassa entry: qHTS for Inhibitors of binding or entry into cells for Lassa Virus; Potency, µM (highest dose often 49.2 µM), inactives show top-dose activity change, negative = inhibition, actives largely listed as inhibitors; 18,000 compounds, 4.1% hits; Lassa virus pseudotyped entry inhibition, cell-based qHTS
# * = called active by the depositor; ? = inconclusive; · = no result shown; ! = not active in a repeat; [ ] = remark or other dose. Calls come from the whole dose curve; tested in HEK293 cells. % is set by controls: 0 for no effect and ±100 for the full control effect; potency is the fitted concentration of half-maximal effect.
SMILES,MARV entry inh,Lassa entry
C=C(CCN1C=C(C(C)=O)C(c2ccccc2)NC1=O)c1ccccc1 (stereo not drawn),?,-8%[8.59 µM]
NCCc1ccccn1,16%,-3%
Cc1nc2sccn2c1CN1CCOc2ccc(CN3C[C@@H](C)O[C@@H](C)C3)cc2C1,-22%,-10%
CC#CCN1c2ccccc2[C@]23CCC(=O)N(CCCOC(C)C)C2=NC(C(=O)OC)=C(C(=O)OC)[C@H]13,-12%[8.59 µM],11%[8.59 µM]
CC(C)[C@@]1(NC(=O)[C@@H]2C[C@H]3c4cccc5[nH]cc(c45)C[C@@H]3N(C)C2)O[C@]2(O)[C@H]3CCCN3C(=O)CN2C1=O,?,-12%[17.8 µM]
CC(=O)[C@H]1CC[C@H]2[C@@H]3CC[C@@H]4C[C@H](O)CC[C@]4(C)[C@H]3CC[C@]12C,0%,-3%
C=C[C@@H](C)[C@@H](OP1(=O)O[C@@H](C=C)C[C@H](C=C)O1)[C@H](C)CO[Si](C)(C)C(C)(C)C (stereo partly drawn),?,5%
CCN(CC)CCNC(=O)c1c(C)[nH]c(/C=C2\C(=O)Nc3ccc(F)cc32)c1C,8.9µM*,?
CCCOC(C(=O)OC1CCN(C)CC1)(c1ccccc1)c1ccccc1,6.3µM*,16µM*
S=C=Nc1cccc(C2(N3CCCCC3)CCCCC2)c1,?,14µM*
C=CCOCCC=C1c2ccccc2[C@@H](OC)[C@@H]1C,-8%[8.59 µM],-2%[8.59 µM]
CC(=O)OC[C@H]1O[C@H](CCON=C(C)CCN2CCCCc3nc(C)c(C)cc32)C=C[C@H]1OC(C)=O,16%[8.59 µM],-4%[8.59 µM]
COc1ccc2c(c1)C[C@@H](C)O[C@]21C(=O)Nc2ccccc21,71%[8.59 µM],35%[8.59 µM]
NC(=NCCc1ccc(I)cc1)SCCCc1cnc[nH]1,22µM*,18%
CCCCCCOc1ccc(C(=N)N(CCCC)CCCC)c2ccccc12,13µM*,13µM*
OCCc1ccccc1,5%,-5%
COC(=O)[C@]1(C=C2c3ccccc3C[C@H](OC)[C@@H]2C)[C@@H]2CC=C[C@@H]21,-8%[8.59 µM],-6%[8.59 µM]
C[C@H]1C[C@@H](C)O[C@@]2(C1)C(=O)N(Cc1ccc(F)cc1)c1ccccc12,28%[8.59 µM],16%[8.59 µM]
CCN(CC)CCOCCOC(=O)C1(c2ccccc2)CCCC1,7.1µM*!,1%
Clc1ccc(COC(Cn2ccnc2)c2ccc(Cl)cc2Cl)cc1 (stereo not drawn),?,35µM*!
O=C(NN=C1C[C@@H](O)[C@H](O)[C@H]2[C@@H]3C(=O)N(C4CCCCC4)C(=O)[C@@H]3CC[C@@H]12)OCc1ccccc1,-13%[8.59 µM],-16%[8.59 µM]
CCCCCCCCNS(=O)(=O)CCNCCc1ccccc1,-11%,4%
CC(C)[C@@]1(NC(=O)[C@@H]2C[C@H]3c4cccc5[nH]cc(c45)C[C@@H]3N(C)C2)O[C@@]2(O)[C@H]3CCCN3C(=O)[C@H](Cc3ccccc3)N2C1=O,22µM*!,-17%
CC(=O)O[C@H]1C[C@H](O[C@H]2[C@@H](O)C[C@H](O[C@H]3[C@@H](O)C[C@H](OC4CC[C@@]5(C)C(CC[C@@H]6[C@@H]5CC[C@]5(C)[C@@H](C7=CC(=O)OC7)[C@@H](O)C[C@]65O)C4)O[C@@H]3C)O[C@@H]2C)O[C@H](C)[C@H]1O[C@@H]1O[C@H](CO)[C@@H](O)[C@H](O)[C@H]1O (stereo partly drawn),?,2.8µM*
CCCC1O[C@@H]2C[C@H]3[C@@H]4CCC5=CC(=O)C=C[C@]5(C)[C@H]4[C@@H](O)C[C@]3(C)[C@]2(C(=O)CO)O1 (stereo partly drawn),-28%,3%[17.8 µM]
SMILES,MARV entry inh,Lassa entry
CC=C[C@@H]1Oc2ccc(OC)cc2N2C(=O)[C@H](C)[C@@H](OCOC)[C@H]12,-23%[8.59 µM],-6%[8.59 µM]
CC#C[C@]1(O)CC[C@H]2[C@@H]3CCC4=CC(=O)CCC4=C3[C@@H](c3ccc(N(C)C)cc3)C[C@@]21C,?,32µM*
COC(=O)C1=C(C(=O)OC)[C@@H]2N(C)c3ccccc3[C@@]23CCC(=O)N(CCCOC(C)C)C3=N1,-10%[8.59 µM],-20%[8.59 µM]
CC[C@]1(c2ncc[nH]2)Cc2ccccc2O1,-18%,4%
COc1cc2c(cc1Nc1nc(Nc3ccsc3C(N)=O)c3cc[nH]c3n1)N(C(=O)CN(C)C)CCC2,1.6µM*,·
CC(CN1CCc2nnc(CNC(=O)c3cccc(F)c3)n2CC1)c1ccccc1 (stereo not drawn),-9%,0%
Cc1ncc2c(c1CNC(=O)c1cncs1)CCN(C(=O)c1csc(-c3cccs3)n1)C2,35µM*,-21%
C=CC(=O)N1[C@H](C(=O)OCC)CSCCS1(=O)=O,-8%,5%
CCNC(C)Cc1cccc(C(F)(F)F)c1 (stereo not drawn),11%,2%
Oc1cccc[c]1[Hg][Cl],?,1µM*
CC(C)c1ccc(CN2CCC3(CCC(CNC(=O)c4ccn(C)n4)O3)CC2)cc1 (stereo not drawn),?,-16%
Cc1[nH]cnc1C[C@H]1CCc2c(C)c3ccccc3n2C1=O,?,-13%
C[C@@H]1[C@H]2CC[C@@H]3[C@@H]4CC=C5C[C@@H](N(C)C)CC[C@]5(C)[C@@H]4CC[C@@]32CN1C,5.6µM*,-9%[17.8 µM]
C[C@H]1N[S+](=O)([O-])c2ccc(Br)cc2O[C@@H]1c1ccccc1,8%,16%
COc1cc(/C=C/C(=O)c2cccs2)cc(OC)c1OC,?,32µM*
CC(O)C(C)OC(=O)[C@@H]1C[C@@H]2c3cccc4c3c(cn4C(C)C)C[C@H]2N(C)C1 (stereo partly drawn),13%,?
CN(C)CCOc1ccc(/C(=C(/CCCl)c2ccccc2)c2ccccc2)cc1,?,-30%
CCN(CC)CCO[C@H]1CC[C@@]2(C)C(=CC[C@@H]3[C@@H]2CC[C@]2(C)C(=O)CC[C@@H]32)C1,-7%,9%
Cc1c(N)nc(C(CC(N)=O)NCC(N)C(N)=O)nc1C(=O)NC(C(=O)NC(C)C(O)C(C)C(=O)NC(C(=O)NCCc1nc(-c2nc(C(=O)NCCCN[C@@H](C)c3ccccc3)cs2)cs1)C(C)O)C(O[C@@H]1O[C@@H](CO)[C@@H](O)[C@H](O)[C@@H]1O[C@H]1O[C@H](CO)[C@@H](O)[C@H](OC(N)=O)[C@@H]1O)c1cnc[nH]1 (stereo partly drawn),3.2µM*,3.5µM*
O=S1(=O)CCSCCN1Cc1cccc(Cl)c1,18%,·
CC(C)c1c(C(=O)NCc2ccncc2)cnn1-c1nccc(-c2cccs2)n1,-23%,4%
O=S(=O)(c1cccc2c(I)cccc12)N1CCCNCC1,11µM*,?
NC(=O)c1cccc(Nc2nccc(Nc3cccc(F)c3)n2)c1,-60%,32%
CCCCN1CCC(CCC(=O)c2cc(Cl)c(N)cc2OC)CC1,11µM*,28µM*!
CC/C=C\C/C=C\C/C=C\C/C=C\C/C=C\C/C=C\CCC(=O)O,16%,4%
SMILES,MARV entry inh,Lassa entry
CN1CCC(Nc2ncc3ncnc(Nc4ccc(F)c(Cl)c4)c3n2)CC1,10µM*,-10%
CSC[C@H]1CN(c2ccc(Br)cc2)C(=O)[C@H]1CC(=O)Nc1ccc(Br)cc1,-26%,-28%
O=C1CSC2(CCN(CCCN3c4ccccc4Sc4ccc(Cl)cc43)CC2)N1,22µM*,?
CN(C)c1ccc(-c2nc(Nc3ccncc3)c3ccccc3n2)cc1,?,-32%
O=C1NCN(c2ccccc2)C12CCN(CCCOc1ccc(F)cc1)CC2,18µM*,16µM*
COc1cc(CO[C@H]2C=C[C@@H](c3ccccc3)O[C@H]2CO)cc(OC)c1,?,-18%[8.59 µM]
COc1cc2c(cc1O)CCN[C@]21CS[C@@H]2c3c(OC(C)=O)c(C)c4c(c3[C@H](COC1=O)N1[C@@H]2[C@H]2c3c(cc(C)c(OC)c3O)C[C@@H]([C@@H]1O)N2C)OCO4,?,40µM*!
C=C1c2cccc(C(F)(F)F)c2O[C@H](C(=O)OCC)[C@@H]1CCC(C)C,-12%,4%
